Test results taken from the supplement of paper PMC10849652.
Of roughly 8,800 targets only a part is listed; those with a hit were picked by preference. About 0.5% of all pairs of compound and target were hits.

compound: Cc1ncc(-c2ccnc(Nc3ccc(S(C)(=O)=O)cc3)n2)n1C(C)C; experiment: log2 fold change, soluble protein after heating vs DMSO (PISA); higher = thermal stabilisation; K562 lysate, 10 uM; active = over 0.2 and 3.5 SD of the protein, either way, in both replicates (recomputed)
Procedure, shortened: (§1)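 To prepare the extract, K562 pellets were dounce-homogenised in PBS pH 7.4 with 1 mM MgCl2, giving crude material at 1 mg/mL protein. This was treated with 10 μM compound for 30 min, then heated in aliquots for 3 min over 48°C-58°C before pooling and addition of NP-40 to 0.5% at 4°C. Centrifugation at 21,000xg for 90 min left soluble protein in the supernatant, which TMTpro 16plex LC-MS/MS quantified with equalised channel sums. Results are log-two fold changes in thermal stability compared with solvent controls, from duplicates.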

Chain of UniProt Q8IXH7 (Q8IXH7 whole entry, looked up): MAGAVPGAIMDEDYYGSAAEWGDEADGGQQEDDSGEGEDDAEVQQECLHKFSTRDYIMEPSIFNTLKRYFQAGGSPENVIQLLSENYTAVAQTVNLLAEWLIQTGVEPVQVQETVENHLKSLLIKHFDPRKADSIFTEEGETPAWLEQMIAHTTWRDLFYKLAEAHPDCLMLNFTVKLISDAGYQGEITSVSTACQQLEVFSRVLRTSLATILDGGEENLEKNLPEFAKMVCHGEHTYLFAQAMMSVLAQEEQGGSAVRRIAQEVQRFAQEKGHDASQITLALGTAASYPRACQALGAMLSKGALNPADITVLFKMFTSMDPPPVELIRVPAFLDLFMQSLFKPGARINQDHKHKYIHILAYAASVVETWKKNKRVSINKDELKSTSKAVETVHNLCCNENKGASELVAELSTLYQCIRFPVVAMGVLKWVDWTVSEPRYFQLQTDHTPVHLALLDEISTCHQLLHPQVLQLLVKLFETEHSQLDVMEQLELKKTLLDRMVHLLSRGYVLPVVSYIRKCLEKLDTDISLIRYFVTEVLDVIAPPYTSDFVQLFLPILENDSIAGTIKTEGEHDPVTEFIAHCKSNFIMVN
Chain of UniProt Q8TDX7 (Q8TDX7 whole entry, looked up): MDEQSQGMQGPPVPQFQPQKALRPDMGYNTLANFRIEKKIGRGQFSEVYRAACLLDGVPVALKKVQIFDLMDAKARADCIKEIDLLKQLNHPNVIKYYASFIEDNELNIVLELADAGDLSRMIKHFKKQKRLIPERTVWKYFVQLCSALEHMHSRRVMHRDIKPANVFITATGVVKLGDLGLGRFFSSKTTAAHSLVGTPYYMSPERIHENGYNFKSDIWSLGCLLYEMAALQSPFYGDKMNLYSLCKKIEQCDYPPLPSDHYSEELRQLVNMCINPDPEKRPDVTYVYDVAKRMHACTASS
Chain of UniProt Q99417 (Q99417 whole entry, looked up): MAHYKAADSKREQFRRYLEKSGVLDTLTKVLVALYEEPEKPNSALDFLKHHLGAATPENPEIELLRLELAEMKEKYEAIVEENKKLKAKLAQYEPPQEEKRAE
Chain of UniProt P08651 (P08651 whole entry, looked up): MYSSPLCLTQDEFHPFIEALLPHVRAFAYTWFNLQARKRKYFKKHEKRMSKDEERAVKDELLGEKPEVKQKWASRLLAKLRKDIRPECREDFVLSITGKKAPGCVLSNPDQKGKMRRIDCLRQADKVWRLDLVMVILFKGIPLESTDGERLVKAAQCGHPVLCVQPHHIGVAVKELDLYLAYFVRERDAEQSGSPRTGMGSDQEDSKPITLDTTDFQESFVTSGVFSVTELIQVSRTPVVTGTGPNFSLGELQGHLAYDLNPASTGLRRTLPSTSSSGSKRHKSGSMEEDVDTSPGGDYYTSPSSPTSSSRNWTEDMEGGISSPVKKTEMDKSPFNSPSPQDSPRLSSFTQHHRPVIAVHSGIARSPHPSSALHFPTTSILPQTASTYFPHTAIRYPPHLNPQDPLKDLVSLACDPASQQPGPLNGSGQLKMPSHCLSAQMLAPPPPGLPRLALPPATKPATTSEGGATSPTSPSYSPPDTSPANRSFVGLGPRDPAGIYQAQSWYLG
Chain of UniProt Q13469 (Q13469 whole entry, looked up): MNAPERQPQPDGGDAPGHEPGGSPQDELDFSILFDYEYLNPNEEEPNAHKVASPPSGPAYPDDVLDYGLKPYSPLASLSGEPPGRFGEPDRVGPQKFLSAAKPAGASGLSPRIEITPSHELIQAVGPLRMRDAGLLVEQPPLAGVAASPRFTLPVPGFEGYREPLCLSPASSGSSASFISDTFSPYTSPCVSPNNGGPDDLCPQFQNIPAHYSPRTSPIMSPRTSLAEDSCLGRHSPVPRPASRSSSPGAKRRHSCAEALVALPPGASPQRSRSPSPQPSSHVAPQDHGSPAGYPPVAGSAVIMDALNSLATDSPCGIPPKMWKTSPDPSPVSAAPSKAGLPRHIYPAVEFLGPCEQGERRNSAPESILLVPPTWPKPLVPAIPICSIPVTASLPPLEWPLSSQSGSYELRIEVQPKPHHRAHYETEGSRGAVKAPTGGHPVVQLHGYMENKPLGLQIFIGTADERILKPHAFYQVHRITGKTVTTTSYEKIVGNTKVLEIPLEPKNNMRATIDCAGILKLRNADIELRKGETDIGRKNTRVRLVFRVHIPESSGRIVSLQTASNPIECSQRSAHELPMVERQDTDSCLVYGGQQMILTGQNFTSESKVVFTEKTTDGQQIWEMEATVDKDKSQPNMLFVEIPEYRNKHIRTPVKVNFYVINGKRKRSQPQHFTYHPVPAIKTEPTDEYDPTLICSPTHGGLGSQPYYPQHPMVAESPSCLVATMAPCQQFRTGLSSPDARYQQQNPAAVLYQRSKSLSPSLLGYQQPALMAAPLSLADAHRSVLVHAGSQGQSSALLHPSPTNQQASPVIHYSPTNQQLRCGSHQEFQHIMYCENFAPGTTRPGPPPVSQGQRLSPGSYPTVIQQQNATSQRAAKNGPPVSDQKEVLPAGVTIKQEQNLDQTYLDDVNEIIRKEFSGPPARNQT
Chain of UniProt Q15021 (Q15021 whole entry, looked up): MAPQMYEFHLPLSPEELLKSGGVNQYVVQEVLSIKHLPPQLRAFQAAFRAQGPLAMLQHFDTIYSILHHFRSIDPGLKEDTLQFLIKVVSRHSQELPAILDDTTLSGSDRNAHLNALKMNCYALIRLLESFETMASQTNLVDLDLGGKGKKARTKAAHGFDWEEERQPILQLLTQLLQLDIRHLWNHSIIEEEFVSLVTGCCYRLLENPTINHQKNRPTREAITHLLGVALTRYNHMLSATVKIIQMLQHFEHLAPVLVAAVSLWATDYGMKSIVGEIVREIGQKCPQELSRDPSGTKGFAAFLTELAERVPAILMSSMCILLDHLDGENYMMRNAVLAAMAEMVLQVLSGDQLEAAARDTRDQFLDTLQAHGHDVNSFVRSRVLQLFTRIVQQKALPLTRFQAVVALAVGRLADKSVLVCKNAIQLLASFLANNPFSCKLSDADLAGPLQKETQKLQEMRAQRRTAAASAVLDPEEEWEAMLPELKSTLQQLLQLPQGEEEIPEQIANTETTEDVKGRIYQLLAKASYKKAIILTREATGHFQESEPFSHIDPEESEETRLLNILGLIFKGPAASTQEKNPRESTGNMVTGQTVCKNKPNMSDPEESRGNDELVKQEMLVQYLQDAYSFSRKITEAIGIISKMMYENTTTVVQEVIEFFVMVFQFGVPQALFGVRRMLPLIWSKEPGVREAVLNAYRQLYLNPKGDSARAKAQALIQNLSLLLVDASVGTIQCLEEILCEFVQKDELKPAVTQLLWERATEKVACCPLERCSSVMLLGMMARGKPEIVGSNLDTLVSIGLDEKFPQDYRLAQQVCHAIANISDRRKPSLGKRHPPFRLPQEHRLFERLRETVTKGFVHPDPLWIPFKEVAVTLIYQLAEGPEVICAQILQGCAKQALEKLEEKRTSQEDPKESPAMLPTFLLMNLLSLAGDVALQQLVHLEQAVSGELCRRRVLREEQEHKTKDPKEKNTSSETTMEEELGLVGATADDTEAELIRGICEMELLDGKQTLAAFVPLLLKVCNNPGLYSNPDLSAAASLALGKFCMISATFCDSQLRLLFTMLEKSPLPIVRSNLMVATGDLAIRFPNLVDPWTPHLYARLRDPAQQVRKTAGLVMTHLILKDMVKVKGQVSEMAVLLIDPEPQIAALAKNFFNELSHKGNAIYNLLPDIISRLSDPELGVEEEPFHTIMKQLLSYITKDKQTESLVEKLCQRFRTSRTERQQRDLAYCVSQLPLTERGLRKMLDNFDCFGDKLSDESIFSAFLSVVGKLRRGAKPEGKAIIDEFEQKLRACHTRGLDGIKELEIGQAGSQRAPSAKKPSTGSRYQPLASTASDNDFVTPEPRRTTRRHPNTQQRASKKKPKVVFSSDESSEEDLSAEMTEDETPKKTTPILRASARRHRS
Chain of UniProt Q9HBL8 (Q9HBL8 whole entry, looked up): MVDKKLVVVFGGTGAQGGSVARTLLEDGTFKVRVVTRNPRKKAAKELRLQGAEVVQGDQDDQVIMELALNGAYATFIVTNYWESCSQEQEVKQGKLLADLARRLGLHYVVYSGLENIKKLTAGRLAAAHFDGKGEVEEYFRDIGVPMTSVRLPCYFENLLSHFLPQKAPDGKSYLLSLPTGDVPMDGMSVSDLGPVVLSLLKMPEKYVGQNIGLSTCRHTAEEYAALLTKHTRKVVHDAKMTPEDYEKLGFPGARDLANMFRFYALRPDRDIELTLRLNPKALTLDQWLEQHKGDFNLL
Chain of UniProt Q9NQR4 (Q9NQR4 whole entry, looked up): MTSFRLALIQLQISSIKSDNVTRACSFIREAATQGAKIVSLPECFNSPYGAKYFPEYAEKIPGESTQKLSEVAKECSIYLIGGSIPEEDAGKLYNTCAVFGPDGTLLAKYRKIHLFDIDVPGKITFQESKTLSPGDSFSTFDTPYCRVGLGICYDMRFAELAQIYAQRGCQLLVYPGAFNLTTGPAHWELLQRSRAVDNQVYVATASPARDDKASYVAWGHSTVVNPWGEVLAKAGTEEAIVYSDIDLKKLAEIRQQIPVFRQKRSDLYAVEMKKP
Chain of UniProt Q9H857 (Q9H857 whole entry, looked up): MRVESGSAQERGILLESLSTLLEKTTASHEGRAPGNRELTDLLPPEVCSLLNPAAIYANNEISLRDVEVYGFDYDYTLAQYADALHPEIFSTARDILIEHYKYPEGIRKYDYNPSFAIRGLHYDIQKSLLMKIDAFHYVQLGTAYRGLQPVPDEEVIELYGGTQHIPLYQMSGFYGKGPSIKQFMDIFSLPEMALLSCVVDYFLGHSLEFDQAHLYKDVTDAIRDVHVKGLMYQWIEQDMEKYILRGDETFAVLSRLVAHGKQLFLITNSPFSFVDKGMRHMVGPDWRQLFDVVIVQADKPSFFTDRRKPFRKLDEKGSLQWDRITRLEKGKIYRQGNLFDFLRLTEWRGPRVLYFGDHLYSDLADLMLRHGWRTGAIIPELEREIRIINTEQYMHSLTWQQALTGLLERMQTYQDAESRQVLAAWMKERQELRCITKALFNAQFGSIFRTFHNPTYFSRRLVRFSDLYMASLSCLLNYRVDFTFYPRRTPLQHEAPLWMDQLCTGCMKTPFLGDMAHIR

log2 fold change, inactive:
NTPCR (UniProt Q9BSD7) 0.056
MTHFD1L (UniProt B7ZM99) 0.002
NOA1 (UniProt Q8NC60) -0.011
NT5DC2 isoform 2 (UniProt Q9H857) 0.029
OTUD7B (UniProt Q6GQQ9) 0.03
NADK2 (UniProt Q4G0N4) -0.008
NTMT1 (UniProt Q9BV86) 0.002
OSGEP (UniProt Q9NPF4) 0.018
NDUFA4 (UniProt O00483) 0.16
NUB1 (UniProt Q9Y5A7) 0.028
NFATC2 (UniProt Q13469) 0.061
ORC2 (UniProt Q13416) -0.014
NELFCD (UniProt Q8IXH7) -0.025
NMRAL1 (UniProt Q9HBL8) -0.005
PAIP2 (UniProt Q9BPZ3) -0.009
NCAPD2 (UniProt Q15021) -0.001
NEDD8 (UniProt Q15843) 0.103
NFIC (UniProt P08651) -0.114
NELFA (UniProt Q9H3P2) -0.02
NLRP2 (UniProt Q9NX02) 0.007
OSBPL6 isoform 5 (UniProt Q9BZF3) -0.045
MTCH2 (UniProt Q9Y6C9) -0.014
NAA38 isoform 2 (UniProt Q9BRA0) -0.007
NAP1L5 (UniProt Q96NT1) 0.045
MT-ND1 (UniProt P03886) -0.074
NFATC2IP (UniProt Q8NCF5) -0.055
MYCBP (UniProt Q99417) 0.055
NIT2 (UniProt Q9NQR4) -0.021
NEBL (UniProt O76041) 0.032
NFKBIB (UniProt Q15653) 0.052
NEK7 (UniProt Q8TDX7) 0.045
NCOR1 (UniProt O75376) -0.019
ORC3 isoform 2 (UniProt Q9UBD5) -0.014
NCK1 (UniProt P16333) -0.037
NFATC1 (UniProt O95644) 0.014

compound: Cn1cc(-c2ccc3c(c2)CCN3C(=O)Cc2cccc(C(F)(F)F)c2)c2c(N)ncnc21; experiment: as above
Procedure, shortened: as §1

log2 fold change, inactive:
NTPCR (UniProt Q9BSD7) 0.032
MTHFD1L (UniProt B7ZM99) 0.046
NOA1 (UniProt Q8NC60) -0.036
NT5DC2 isoform 2 (UniProt Q9H857) -0.027
OTUD7B (UniProt Q6GQQ9) 0.027
NADK2 (UniProt Q4G0N4) -0.022
NTMT1 (UniProt Q9BV86) 0.047
OSGEP (UniProt Q9NPF4) 0.025
NDUFA4 (UniProt O00483) -0.007
NUB1 (UniProt Q9Y5A7) 0.014
NFATC2 (UniProt Q13469) -0.001
ORC2 (UniProt Q13416) -0.004
NELFCD (UniProt Q8IXH7) 0.034
NMRAL1 (UniProt Q9HBL8) -0.039
PAIP2 (UniProt Q9BPZ3) -0.049
NCAPD2 (UniProt Q15021) 0.031
NEDD8 (UniProt Q15843) -0.034
NFIC (UniProt P08651) 0.022
NELFA (UniProt Q9H3P2) -0.009
NLRP2 (UniProt Q9NX02) 0.032
OSBPL6 isoform 5 (UniProt Q9BZF3) 0.036
MTCH2 (UniProt Q9Y6C9) -0.024
NAA38 isoform 2 (UniProt Q9BRA0) 0.001
NAP1L5 (UniProt Q96NT1) 0.01
MT-ND1 (UniProt P03886) 0.035
NFATC2IP (UniProt Q8NCF5) 0.005
MYCBP (UniProt Q99417) -0.011
NIT2 (UniProt Q9NQR4) -0.027
NEBL (UniProt O76041) -0.007
NFKBIB (UniProt Q15653) 0.043
NEK7 (UniProt Q8TDX7) 0.168
NCOR1 (UniProt O75376) 0.008
ORC3 isoform 2 (UniProt Q9UBD5) -0.012
NCK1 (UniProt P16333) -0.015
NFATC1 (UniProt O95644) 0.037
